From PubChem BioAssay
Hits are enriched below; roughly 1.8% of the tested compounds scored in any of these assays.
12-LOX inh – inhibitors of human 12S-lipoxygenase ALOX12; P18054; purified 12hLO, xylenol orange hydroperoxide absorbance; Potency, µM (doses to about 108 µM), for the others: at the top dose activity change, negative = inhibition, actives largely listed as inhibitors; 1.1% of 580,000 active; AID 1671190; also: potency is read from the fitted curve at half-maximal effect; % is scaled to controls: 0 for no effect and ±100 for the full control effect
Target sequence (P18054 whole entry, looked up): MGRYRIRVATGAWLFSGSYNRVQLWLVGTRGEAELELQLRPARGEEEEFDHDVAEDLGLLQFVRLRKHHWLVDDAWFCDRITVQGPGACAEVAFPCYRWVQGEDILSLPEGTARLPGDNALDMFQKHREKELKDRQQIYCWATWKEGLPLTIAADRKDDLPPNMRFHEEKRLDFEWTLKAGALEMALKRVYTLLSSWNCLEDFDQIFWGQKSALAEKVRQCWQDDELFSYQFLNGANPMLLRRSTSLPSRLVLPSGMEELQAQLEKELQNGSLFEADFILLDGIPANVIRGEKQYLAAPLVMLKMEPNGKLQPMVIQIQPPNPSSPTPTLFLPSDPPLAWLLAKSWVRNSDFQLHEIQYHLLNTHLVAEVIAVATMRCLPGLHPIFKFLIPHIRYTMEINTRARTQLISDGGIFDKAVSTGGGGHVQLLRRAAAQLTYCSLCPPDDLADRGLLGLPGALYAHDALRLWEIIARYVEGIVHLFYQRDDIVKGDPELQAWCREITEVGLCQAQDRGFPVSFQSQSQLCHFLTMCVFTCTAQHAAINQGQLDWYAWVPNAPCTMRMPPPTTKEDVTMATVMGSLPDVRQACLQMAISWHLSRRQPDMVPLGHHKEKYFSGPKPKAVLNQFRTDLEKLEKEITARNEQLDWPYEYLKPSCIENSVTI
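Hydroperoxide product was detected by ferrous iron/xylenol orange as the 573 to 405 nm absorbance ratio. Arachidonic acid at 40 uM (final) was turned over for 30 min at room temperature by 150 nM human 12hLO, pH 7.0 Hepes buffer, after 15 min compound preincubation.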
KCNH2 3.1 inh – blocks the human KCNH2 3.1 channel isoform; U2OS KCNH2 3.1, thallium flux FluxOr; hits give low values; 0.95% of 340,000 active; AID 720553; activity change, % (tested at about 1.8 µM);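 active = maximum activity change below -70%; inconclusive = maximum activity change from -70% to -50%; inactive = maximum activity change above -50%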;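 also: thallium influx rate constant from kinetic fluorescence after stimulation buffer; % is scaled to controls: 0 for no effect and ±100 for the full control effect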
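We transduce U2OS cells with the mutant 3.1 virus, culture them overnight, load FluxOr with Red40 quencher for 45 min, then add stimulation buffer and read kinetically for 2 min to derive a normalized rate constant.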
hERG WT inh – blocks the wildtype human KCNH2 potassium channel | activity change, % at 1.84 µM | U2OS, BacMam KCNH2, thallium flux FluxOr; hits give low values | 0.37% of 340,000 active;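 active = maximum activity change below -70%; inconclusive = maximum activity change between -70% and -50%; inactive = maximum activity change above -50%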; also: % is scaled to controls: 0 for no effect and ±100 for the full control effect
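U2OS cells were transduced with wild-type KCNH2 virus (2.03 x 10^8 / mL) for 4 h at room temperature, then cultured overnight at 37 C. Thallium flux was read with FluxOr dye. Rate constants were normalized to DMSO controls.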
AT treatment – potential ataxia-telangiectasia treatments restoring KAP-1 phosphorylation | 0.19% of 320,000 active | F2112 A-T fibroblasts, KAP-1 phosphorylation AlphaLISA; neocarzinostatin DNA damage 30 min before lysis | Potency, µM (top dose mostly 57.5 µM), for inactives: top-dose activation, hits mostly activators; also: potency is read from the fitted curve at half-maximal effect; % of control where 0% means no effect; nearly all actives have a fitted effect of over 45% in size
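hTERT-immortalized A-T patient fibroblasts (F2112), 500 cells/well in OPTI-MEM, 1% FBS, got compounds for 60 min, then NCS for 30 min at 37C. Lysates were then assayed for phospho-KAP-1 by AlphaLISA (anti-pKAP1 donor, anti-KAP1 acceptor beads), 6 hr at 25C.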
* = called active by the depositor; i = inactive; ? = inconclusive; · = no result shown; ! = not active in a repeat; [ ] = another dose, or the depositor's remark. Unless noted, calls follow the shape of the dose curve; as a rule, active = well fitted curve in the direction sought with a large enough effect; inconclusive = small, poorly fitted or top-dose-only effect, or another doubt; inactive = no such curve, though single readings can be large; an effect the other way counts as inactive or inconclusive.

SMILES	12-LOX inh	KCNH2 3.1 inh	hERG WT inh	AT treatment
CCOc1ccc(CN2CCN(Cc3cnn(CC)c3C)CC2CCO)cc1 (centres undefined)	0.9%	2.2	6.2	-5.2%
O=C(CN1CCN(CC(=O)Nc2ccccc2Cl)CC1)Nc1ccc(F)c(F)c1	8.6%	-110.9*	?	-1.8%
COC(=O)COc1ccc2c(=O)c(Oc3ccccc3OC)c(C)oc2c1	17.4%	·	·	·
CNC(=O)C1CCN(Cc2cccc(C(F)(F)F)c2)CC1	50.2%	·	·	·
CCCn1c(N)c(C(=O)CN(C)CC(=O)Nc2ccc(C)cc2)c(=O)[nH]c1=O	15.3%	-28.2	-10.3	-2.4%
Cc1c(C)c2ccc(OCC(=O)NC3CC(C)(C)NC(C)(C)C3)c(C)c2oc1=O	50.5%	·	·	·
Cc1cccc(-c2nc3cc(NC(=O)/C=C/c4ccco4)ccc3o2)c1	11.2µM*	·	·	·
O=C(NCc1cccc(C(F)(F)F)c1)C1CCCN(C(=O)c2ccc(Cl)cc2)C1 (centres undefined)	12.3%	·	·	·
O=S1(=O)CC/C(=N\Nc2ccccc2)c2ccsc21	35.5µM*	10.8	-3.5	3.2%
Cc1ccc(C2C3=C(CCCC3=O)Nc3nc(SCCC(C)C)[nH]c(=O)c32)o1 (centres undefined)	7.94µM*	·	·	·
CC(C)N1CCN(S(=O)(=O)c2ccc3ccccc3c2)CC1	0.794µM*	32.5	9.9	7.4%
CCC(=O)N1CCN(c2ccc(NC(=S)NC(=O)c3ccc(OC)c([N+](=O)[O-])c3)cc2)CC1	0.0%	-91.1*	-3.7	-3.3%
CCN(CC)S(=O)(=O)c1ccc(NCc2ccccc2C#N)cc1	-12.4%	·	·	·
Cc1noc(C)c1-c1nccc(NC2CC2)n1	7.08µM*	·	·	·
CCn1cc(S(=O)(=O)N2CCCCCCNC(=O)[C@@H]3CCCC[C@@H]32)cn1	18.6%	·	·	·
Cn1cc(C(=O)NCCNC(=O)c2ccccc2)c2ccccc21	8.7%	·	·	·
CCOC(=O)N1CCN(c2nc(N(c3ccccc3)c3ccccc3)nc(-n3ccnc3)n2)CC1	-3.2%	·	·	10µM*
CCCNC(=O)OCCC12CC3CC(CC(C3)C1)C2	-11.6%	12.7	-4.5	31.6µM*
CC1(C)CC(CCN2CCCCC2)(c2cccc(C(F)(F)F)c2)CCO1 (centres undefined)	1.78µM*	·	·	·
O=C(NCC1CCCO1)C(=O)N/N=C/c1ccc(O)c(Cl)c1 (centres undefined)	-2.2%	-38.1	-225.2*	-0.5%
COc1ccccc1CNCc1cc(OC)c(OC)c(OC)c1	-44.3%	0.2	3.1	3.2%
CCN(CC)S(=O)(=O)c1c(C)n[nH]c1C	47.8%	·	·	·
COc1ccc(CNC(=O)CSCc2nc(-c3ccc(OC)c(OC)c3)oc2C)cc1	4.7%	·	·	·
Cc1ccccc1C(=O)N(C)C1CCN(CCc2ccccn2)CC1	6.1%	·	·	·
Cc1ccc(CNC(=O)CC2(CC3=NS(=O)(=O)c4ccccc4N3)CCCC2)cc1	2.8%	-84.8*	7.6	-4.1%
SMILES	12-LOX inh	KCNH2 3.1 inh	hERG WT inh	AT treatment
Cc1ccc(N2NC3(CCCCCC3)NC2=S)cc1	1µM*	·	·	·
CC(C)c1ccc(CNc2nc(NCC3CC3)nc3ccsc23)cc1	50.1µM*	·	·	·
Cc1nnsc1S(=O)c1ccc(Cl)cc1 (centres undefined)	0.0%	20.0	1.8	12.3%
CCSc1nc(-c2ccco2)ccc1C#N	6.31µM*	-0.3	-7.5	12.3%
COc1cc(CN2CCC(Oc3cc(C(=O)NC4CC4)ccc3OC)CC2)cc(OC)c1	-6.5%	-28.2	-17.9	-2.7%
O=C(NCc1cccc(Cl)c1)C1CCCN(c2ncnc3nc[nH]c23)C1 (centres undefined)	27.4%	·	·	·
CC(NC(=O)CCNS(=O)(=O)c1ccccc1)c1ccccc1 (centres undefined)	i	4.3	-156.2*	19.8%
Cc1ccc(SC[C@H](Cc2ccccc2)N2CC[C@@H](C)CCC2=O)cc1	-7.7%	-125.9*	-1.0	10.1%
CC1CC2=C(NC(=S)NC2c2ccccc2F)/C(=C/c2ccccc2F)C1 (centres undefined)	35.5µM*	7.8	3.3	-5.2%
CCn1ncc(CN2CCC(C(=O)Nc3cccc(-c4cccc(F)c4)c3)CC2)c1C	-10.8%	-96.5*	-116.5*	9.2%
CN(C)c1cccc(C(=O)N2CCCC(n3cc(-c4nc(-c5ccccc5)no4)nn3)C2)c1 (centres undefined)	10.2%	·	·	·
CN(C)CC(O)COc1ccc(NC(=O)Nc2ccccc2)cc1 (centres undefined)	-1.4%	·	·	·
Cn1nc(C(=O)NCCOc2ccccc2)c2ccccc2c1=O	-5.7%	-119.2*	4.9	2.4%
O=CNc1cc(-c2cccc(O)c2)cn2c(-c3ccc(F)cc3)cnc12	44.7µM*	·	·	·
Cc1ccccc1C(=O)Nc1ccc2c(c1)OCCO2	0.0%	-17.9	5.0	26.4%
Clc1cccc(-c2nn3c(Cn4cnc5ccccc54)nnc3s2)c1	10µM*!	2.9	10.2	-2.5%
Oc1c(Br)cc(/C=N/n2c(-c3ccccc3)n[nH]c2=S)cc1Br	22.4µM*	-1.2	-0.2	-1.2%
COc1cc(/C=N/NC(=O)C2CCN(CC(O)COCc3ccccc3)CC2)ccc1O (centres undefined)	-6.7%	-99.1*	-128.2*	-0.6%
COc1cc(/C=C(/C#N)C(=O)c2c(Cl)cccc2Cl)cc(OC)c1OC	0.501µM*	·	·	·
C=CCn1c(=O)c(C(C)=O)cn(N(C)c2ncc(C(F)(F)F)cc2Cl)c1=O	-4.3%	-113.8*	-2.0	1.6%
COc1ccc2c(c1)CN(Cc1ccccc1Cl)CC[C@H]1COC(=O)N21	15.5%[176 µM]	·	·	·
COc1ccc(CN2CCN(c3ncnc4scc(-c5ccc(F)cc5)c34)CC2)cc1	?	-97.1*	?	14.1µM*
O=C(Nc1cccnc1)c1ccc(COc2cc(Cl)ccc2Cl)o1	294.5%	42.1	-103.6*	1.7%
CCc1ccccc1NC(=O)c1nc2ccccc2nc1N(CC)CC	-20.4%	·	·	·
N#Cc1ccc(N2C(=O)[C@@H]3C(C(=O)c4ccc5ccccc5n4)=NN[C@@H]3C2=O)cc1	-4.2%	0.5	-97.6*	-5.4%
c1ccc(-c2nc3ccccc3c3nc4ccccc4n23)cc1	-0.1%	-3.3	-11.6	2.0%
CC(C)C(NC(=O)N(C)Cc1ccccc1)c1ccc2c(c1)OCCO2 (centres undefined)	-5.2%	·	·	·
